Screening data (PubChem)
DAX1 inh-1: inhibitors of human orphan nuclear receptor DAX1 (NR0B1); hit rate 0.99% among 340,000; HEK293 Gal4-DAX1 luciferase reporter, luminescence; inhibition, % at 6.75 µM; P51843;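 active means inhibition above the mean over all tested compounds plus 3 SD, cut at about 4.2% in these data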;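 further: inhibition shows as a rise in luminescence from relieved DAX1 repression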
DAX1 inh-2: inhibitors of DAX1 repression of SF-1 activated StAR promoter; inhibition, % at 6.8 µM; hit rate 1.1% among 370,000; HEK293T StAR-luciferase reporter, SF-1/DAX-1 repression relief;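 active means inhibition above the mean over all tested compounds plus 3 SD, cut at about 3.6% in these data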;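 further: higher inhibition means more luminescence from relief of DAX-1 repression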
AHR activator: activators of human aryl hydrocarbon receptor; P35869; AHR-responsive luciferase reporter cells, luminescence; activation, % at 5 µM; hit rate 2.5% among 320,000; in the data active means activation above about 47%
Target sequence (P35869 whole entry, looked up): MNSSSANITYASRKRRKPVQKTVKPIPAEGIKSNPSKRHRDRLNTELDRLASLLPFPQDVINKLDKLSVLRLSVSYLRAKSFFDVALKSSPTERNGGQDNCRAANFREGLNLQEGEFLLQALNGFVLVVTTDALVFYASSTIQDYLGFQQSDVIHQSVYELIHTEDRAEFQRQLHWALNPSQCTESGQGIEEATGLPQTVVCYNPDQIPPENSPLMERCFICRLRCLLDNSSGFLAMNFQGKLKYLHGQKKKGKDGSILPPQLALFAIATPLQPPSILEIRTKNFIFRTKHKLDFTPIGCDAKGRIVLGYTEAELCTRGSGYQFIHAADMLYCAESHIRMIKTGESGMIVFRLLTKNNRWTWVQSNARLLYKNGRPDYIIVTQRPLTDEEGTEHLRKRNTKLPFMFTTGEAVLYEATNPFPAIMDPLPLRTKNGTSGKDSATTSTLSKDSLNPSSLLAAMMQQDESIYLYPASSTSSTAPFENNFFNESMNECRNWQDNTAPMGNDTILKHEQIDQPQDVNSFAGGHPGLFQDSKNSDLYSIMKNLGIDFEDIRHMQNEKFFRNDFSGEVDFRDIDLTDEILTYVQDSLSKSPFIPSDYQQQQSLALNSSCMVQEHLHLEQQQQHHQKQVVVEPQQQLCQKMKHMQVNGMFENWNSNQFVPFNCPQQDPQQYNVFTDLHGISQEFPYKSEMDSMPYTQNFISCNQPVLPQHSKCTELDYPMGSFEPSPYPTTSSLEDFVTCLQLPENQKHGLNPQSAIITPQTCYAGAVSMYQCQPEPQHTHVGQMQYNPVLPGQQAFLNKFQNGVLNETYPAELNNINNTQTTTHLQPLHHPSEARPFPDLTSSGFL
hgDAF-12 ag: activates the H. glycines DAF-12 receptor ligand-binding domain | HEK293 GAL4-hgDAF12 UAS-luciferase reporter, agonist luminescence; normalized to butyrate control | activation, % at 6.8 µM | hit rate 1.8% among 370,000 | AID 687014;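 active means activation above a cutoff set at the mean of all screened compounds plus 3 SD, cut at about 10% in these data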
ssDAF12 agonist: activators of S. stercoralis DAF-12 nuclear receptor; activation, % at 6.8 µM; HEK293 ssDAF-12/GRIP1 lit1-tk-luc reporter, luminescence; % of 3 µM dafachronic acid response; hit rate 1% among 370,000;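 active means activation above the mean over all tested compounds plus 3 SD, cut at about 0.9% in these data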
hcDAF12 agonist: activators of H. contortus DAF-12 nuclear receptor | HEK293 hcDAF-12 lit1-tk-luc reporter, luminescence; 0% DMSO, 100% Δ7-dafachronic acid | hit rate 1.4% among 370,000 | activation, % at 6.8 µM;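 active means activation above the mean of all tested compounds plus 3 SD, cut at about 5.5% in these data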
LXRb hcDAF ctr: activates human LXR-beta, counter-screen for hcDAF-12 agonists; shares compounds with hcDAF12 agonist; HEK293 Gal4-LXR tk-luc reporter, luminescence, 24 h; normalized: DMSO 0%, positive control 100%; activation, % at 6.8 µM; 3,400 tested, under 10 active;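 active means mean percent activation of the reporter above a cutoff set as the average over tested compounds plus their standard deviation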
hcDAF12 ag: hcDAF-12 agonism, confirmation assay; shares compounds with hcDAF12 agonist; HEK293 hcDAF-12 lit1-tk-luc reporter, luminescence; % of Δ7-dafachronic acid response; activation, % at 6.8 µM; hit rate 61% among 3,400; AID 743032;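 active means mean activation across triplicate tests above the threshold derived from the earlier primary screen, cut at about 5.5% in these data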
Of the large screens only hits and unclear results are named; the others gave an inactive call (follow-up assays come after a bar, where shown). In the library only some 5.7% were active in any assay of this set; here they are far more common.

Cc1nc(-c2ccc3c(c2)OCO3)cs1	none
COc1ccc2c(/C=N/Nc3ccc(C(=O)O)cc3)c[nH]c2c1	ssDAF12 agonist 0.9, hcDAF12 agonist 10 | LXRb hcDAF ctr inactive | hcDAF12 ag 10
Cc1ccccc1N=Nc1c(N)[nH]n(-c2ccccc2)c1=O	hcDAF12 agonist 6.8 (no result: DAX1 inh-1, AHR activator) | LXRb hcDAF ctr inactive | hcDAF12 ag inactive
CCOC(=O)C1CCN(C(=O)c2cccnc2Cl)CC1	none
O=c1[nH]c2ccccc2c2ccc(Cl)cc12	none (no result: AHR activator)
O=C(CCn1c(=S)oc2ccccc21)Nc1cccc(F)c1	hcDAF12 agonist 7.5 | LXRb hcDAF ctr inactive | hcDAF12 ag inactive
COc1ccc(C(=O)Nn2c(C)nc3ccccc3c2=O)cc1[N+](=O)[O-]	none
CCCCc1ccc(NC(=O)CC(C)(C)C)cc1	hgDAF-12 ag 13, hcDAF12 agonist 7.0 | LXRb hcDAF ctr inactive | hcDAF12 ag inactive
C=CCNc1nc(-c2ccc(OC)cc2OC)cs1	hgDAF-12 ag 11, hcDAF12 agonist 8.1 | LXRb hcDAF ctr inactive | hcDAF12 ag 8.0
COc1ccc(-n2c(SCC(=O)Nc3ccc(C(N)=O)cc3)nc3c([nH]c4ccccc43)c2=O)cc1OC	ssDAF12 agonist 0.9, hcDAF12 agonist 9.7 | LXRb hcDAF ctr inactive | hcDAF12 ag 8.8
Cn1c(O)c(N=Nc2ccccc2[N+](=O)[O-])c2ccccc21	hgDAF-12 ag 11, ssDAF12 agonist 2.6, hcDAF12 agonist 11 | LXRb hcDAF ctr inactive | hcDAF12 ag 9.0
Cc1ccccc1CN(C)CC(=O)NC(C)CCc1ccccc1 (stereo not given)	none
Cc1ccc(-c2cc(C(F)F)n3ncc(C(=O)N4CCCc5ccccc54)c3n2)cc1	hcDAF12 agonist 6.6 | LXRb hcDAF ctr inactive | hcDAF12 ag inactive
Cc1cccc(N(CC(=O)N2CCCC2)S(C)(=O)=O)c1	none
Cc1cccc(C(=O)NNC(=O)c2ccc(Cl)cc2)c1O	hcDAF12 agonist 7.1 | LXRb hcDAF ctr inactive | hcDAF12 ag 5.9
COC(=O)N/N=C/c1ccccc1OCc1ccccc1	none
O=C1C=CC(=O)N1c1ccc2ccccc2c1	hcDAF12 agonist 7.4 (no result: AHR activator) | LXRb hcDAF ctr inactive | hcDAF12 ag inactive
O=C(NS(=O)(=O)Nc1ccccc1)C1=C(N2CCCC2)COC1=O	none
CC(=O)Nc1cccc(NC(=S)Nc2cccc3ccccc23)c1	ssDAF12 agonist 0.9, hcDAF12 agonist 7.6 | LXRb hcDAF ctr inactive | hcDAF12 ag inactive
Oc1ccc(Cl)cc1-c1cc(-c2ccco2)[nH]n1	AHR activator 47.2, hcDAF12 agonist 7.6 | LXRb hcDAF ctr inactive | hcDAF12 ag inactive
COc1nc2c(C)cccc2cc1-c1noc(-c2ccco2)n1	hcDAF12 agonist 6.9 | LXRb hcDAF ctr inactive | hcDAF12 ag inactive
Cc1cc(C)n(CCC(=O)N2CCc3ccccc32)n1	hcDAF12 agonist 6.9 | LXRb hcDAF ctr inactive | hcDAF12 ag inactive
CCN(CC(=O)NCc1ccc(F)cc1)C(=O)C1CCN(S(=O)(=O)c2ccc(C(C)C)cc2)CC1	none (no result: AHR activator)
CC1OC(Oc2ccc3ccc(=O)oc3c2-c2c(O)ccc3cc(Oc4ccc5ccc(=O)oc5c4)c(=O)oc23)C(O)C(O)C1O (stereo not given)	none
COc1ccccc1-c1nnc(SCC(=O)N2CCOCC2)o1	ssDAF12 agonist 1.1, hcDAF12 agonist 10.2 | LXRb hcDAF ctr inactive | hcDAF12 ag 11.1
COc1ccc(N=Cc2[nH]c3ccccc3c2O)cc1	hcDAF12 agonist 12 | LXRb hcDAF ctr inactive | hcDAF12 ag 9.6
OCC[C@@H]1C[C@H](O)[C@@H](O)[C@@]2(OCCc3cc(Cl)ccc32)O1	none (no result: DAX1 inh-1, AHR activator)
COC(=O)C(C)Oc1ccc2cc(-c3ccccc3)c(=O)oc2c1 (stereo not given)	none
CCc1cccc(C)c1NC(=O)CCN1C(=O)NC(C)(C)C1=O	none
CCOC(=O)c1cc(OC(C)=O)c2ccc(OC)c(OC)c2c1	none (no result: AHR activator)
Cc1ccc(C)c(N(CC(=O)NC(C)C)C(=O)CCC(=O)Nc2ccccn2)c1	none
COC(=O)c1ccccc1NC(=O)CN(c1c(C)cccc1C)S(C)(=O)=O	hgDAF-12 ag 11, ssDAF12 agonist 1.0, hcDAF12 agonist 18 | LXRb hcDAF ctr inactive | hcDAF12 ag inactive
Cc1ccc(C(=O)N/C(=C\c2ccc(-c3ccccc3[N+](=O)[O-])o2)C(=O)NCCCN2CCOCC2)cc1	hcDAF12 agonist 7.3 | LXRb hcDAF ctr inactive | hcDAF12 ag inactive
Cc1ccccc1NC(=O)C(=O)Nc1ccccc1C	hcDAF12 agonist 8.3 | LXRb hcDAF ctr inactive | hcDAF12 ag inactive
O=C(CCC(=O)NCCCc1ccccc1)NCCCc1ccccc1	hcDAF12 agonist 7.7 | LXRb hcDAF ctr inactive | hcDAF12 ag inactive
O=C1[C@@H]2Cc3c([nH]c4ccccc34)C(c3ccccc3)N2C(=O)CN1C1CC1 (stereo not given in full)	none
COc1ccc(CNc2ncc(-c3ccc(Br)cc3)n2C)cc1OC	none (no result: AHR activator)
O=[N+]([O-])c1cccc(-c2nnc(SCc3cccnc3)o2)c1	none
CCOC(=O)N1CCC(NC(=O)c2cc3c(-c4ccccc4F)nn(C)c3s2)CC1	none
COc1ccc(Cl)cc1C(=O)NCC(c1ccco1)N(C)C (stereo not given)	hcDAF12 agonist 7.3 | LXRb hcDAF ctr inactive | hcDAF12 ag inactive
NC(=O)c1cc[n+](CC(=O)NC(=O)Nc2ccccc2)cc1	none
CSc1nnc(-c2ccccc2SC)o1	none
O=C(/C=C\c1ccccc1OC(=O)c1ccccc1F)c1cc2ccccc2o1	DAX1 inh-1 5.3, AHR activator 59, hcDAF12 agonist 7.3 | LXRb hcDAF ctr inactive | hcDAF12 ag 5.9
COC(=O)c1sc(-c2ccc(C(C)(C)C)cc2)cc1NC(=O)c1ccccc1C(=O)O	hgDAF-12 ag 12, ssDAF12 agonist 1.5, hcDAF12 agonist 6.8 | LXRb hcDAF ctr inactive | hcDAF12 ag inactive
Cc1cccc(NC(=O)NCc2ccc3[nH]c(C)cc3c2)c1	none
S=C(Nc1ccccc1)Nc1ccc2cn[nH]c2c1	none
CCOc1ccccc1CN1CCN(Cc2cc3ccccc3[nH]2)CC1CCO (stereo not given)	hcDAF12 agonist 7.0 | LXRb hcDAF ctr inactive | hcDAF12 ag inactive
O=C1c2ccccc2NC(c2ccccc2O)N1O (stereo not given)	none
Cc1nnc(-n2cccc2)s1	hcDAF12 agonist 7.2 (no result: DAX1 inh-1, AHR activator) | LXRb hcDAF ctr inactive | hcDAF12 ag inactive
CSc1nnc(-c2cc3c(s2)-c2ccccc2CC3)o1	AHR activator 66.5, hgDAF-12 ag 10.7, ssDAF12 agonist 2.6, hcDAF12 agonist 9.8 | LXRb hcDAF ctr inactive | hcDAF12 ag 10.7
